Experimental data reported in the supplement of paper PMC8728848.
Only a selection was taken, and the strongest signals are over-represented in it overall.

Key:
Experiment in all cases: glycan array binding signal (z-score within array); higher = stronger binding
Conditions in all cases: glycan notation: IUPAC condensed, linker removed
[1] = target: Fuc(a1-2)Gal(b1-3)GlcNAc(b1-2)Man(a1-3)[Fuc(a1-2)Gal(b1-3)GlcNAc(b1-2)Man(a1-6)]Man(b1-4)GlcNAc(b1-4)GlcNAc
Method in brief: (§1)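 Arrays were curated from the Consortium for Functional Glycomics database, 3228 in total, and kept only where the protein sequence was available. Binding is expressed as a within-array Z-score. This score was averaged across arrays of the same protein sequence at different concentrations or buffers and across linkers, and negative values can be read as non-binding.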

[2] = target: Fuc(a1-2)Gal(b1-3)GlcNAc(b1-3)GalNAc
Method in brief: as §1

[3] = target: Fuc(a1-2)Gal(b1-4)GlcNAc6S
Method in brief: as §1

[4] = target: Fuc(a1-2)Gal(b1-4)[Fuc(a1-3)]GlcNAc
Method in brief: as §1

[5] = target: Fuc(a1-2)Gal(b1-4)[Fuc(a1-3)]GlcNAc(b1-2)[Fuc(a1-2)Gal(b1-4)[Fuc(a1-3)]GlcNAc(b1-4)]Man(a1-3)[Fuc(a1-2)Gal(b1-4)[Fuc(a1-3)]GlcNAc(b1-2)Man(a1-6)]Man(b1-4)GlcNAc(b1-4)GlcNAc
Method in brief: as §1

[6] = target: Fuc(a1-2)[Gal(a1-3)]Gal(b1-3)GlcNAc
Method in brief: as §1

[7] = target: Fuc(a1-2)[Gal(a1-3)]Gal(b1-4)GlcNAc(b1-2)Man(a1-3)[Fuc(a1-2)[Gal(a1-3)]Gal(b1-4)GlcNAc(b1-2)Man(a1-6)]Man(b1-4)GlcNAc(b1-4)GlcNAc
Method in brief: as §1

[8] = target: Fuc(a1-2)[GalNAc(a1-3)]Gal(b1-4)Glc
Method in brief: as §1

[9] = target: Fuc(a1-2)[GalNAc(a1-3)]Gal(b1-4)GlcNAc(b1-3)GalNAc
Method in brief: as §1

[10] = target: Fuc(a1-3)[Gal(b1-4)]GlcNAc(b1-2)Man(a1-3)[Fuc(a1-3)[Gal(b1-4)]GlcNAc(b1-2)Man(a1-6)]Man(b1-4)GlcNAc(b1-4)[Fuc(a1-6)]GlcNAc
Method in brief: as §1

[11] = target: Gal(a1-3)Gal(b1-3)GlcNAc(b1-3)GalNAc
Method in brief: as §1

[12] = target: Gal(b1-3)GlcNAc(a1-3)Gal(b1-4)GlcNAc
Method in brief: as §1

[13] = target: Gal(b1-3)GlcNAc(b1-3)Gal(b1-4)[Fuc(a1-3)]GlcNAc
Method in brief: as §1

[14] = target: Gal(b1-3)GlcNAc(b1-3)Gal(b1-4)[Fuc(a1-3)]GlcNAc(b1-6)[Gal(b1-3)GlcNAc(b1-3)]Gal(b1-4)Glc
Method in brief: as §1

[15] = target: Gal(b1-3)GlcNAc(b1-3)GalNAc
Method in brief: as §1

[16] = target: Gal(b1-4)GlcNAc(b1-3)Gal(b1-3)GlcNAc
Method in brief: as §1

[17] = target: Gal(b1-4)GlcNAc(b1-3)Gal(b1-4)GlcNAc(b1-2)[Gal(b1-4)GlcNAc(b1-3)Gal(b1-4)GlcNAc(b1-6)]Man(a1-6)[Gal(b1-4)GlcNAc(b1-3)Gal(b1-4)GlcNAc(b1-2)Man(a1-3)]Man(b1-4)GlcNAc(b1-4)[Fuc(a1-6)]GlcNAc
Method in brief: as §1

[18] = target: Gal(b1-4)GlcNAc(b1-3)Gal(b1-4)GlcNAc(b1-3)Gal(b1-4)GlcNAc(b1-3)Gal(b1-4)GlcNAc(b1-3)Gal(b1-4)GlcNAc(b1-2)Man(a1-3)[Gal(b1-4)GlcNAc(b1-3)Gal(b1-4)GlcNAc(b1-3)Gal(b1-4)GlcNAc(b1-3)Gal(b1-4)GlcNAc(b1-3)Gal(b1-4)GlcNAc(b1-2)Man(a1-6)]Man(b1-4)GlcNAc(b1-4)GlcNAc
Method in brief: as §1

[19] = target: Gal(b1-4)GlcNAc(b1-3)Gal(b1-4)GlcNAc(b1-6)[Gal(b1-3)]GalNAc
Method in brief: as §1

[20] = target: Gal(b1-4)GlcNAc(b1-6)[Gal(b1-4)GlcNAc(b1-3)]GalNAc
Method in brief: as §1

Gal3S(b1-3)GlcNAc = target: Gal3S(b1-3)GlcNAc
Method in brief: as §1

Gal3S(b1-4)Glc6S = target: Gal3S(b1-4)Glc6S
Method in brief: as §1

Gal6S(b1-4)Glc6S = target: Gal6S(b1-4)Glc6S
Method in brief: as §1

[21] = target: GalNAc(b1-3)Gal(a1-4)Gal(b1-4)GlcNAc
Method in brief: as §1

GalNAc(b1-3)GlcNAc = target: GalNAc(b1-3)GlcNAc
Method in brief: as §1

[22] = target: GalNAc3S(b1-4)[Fuc(a1-3)]GlcNAc
Method in brief: as §1

B1: Clec39 (Caenorhabditis elegans) (protein)
chain: MTSFYDNSSSSSKPVPLKTSRAQKIQILIFDNWKLILYGAISTLILVLAIMFSTLFFALPAANCDENSEPTKYYTTNAEITTTITTTNQKTTSTASSHLTTISSSATQIYSESSSSSTSQSTFTQSPPEISTTTIAPSDFSCQHGFTLVNNKCWKLVTSNQARPDADKICNGYGGATLFSIKSEQDNRAMIHFVKGQDIDFLWSGLLCSAGEPISCIWDIENGSTANYSNFADGFPNIVYGNCVYFITSGDEAGQWGNEQCGQVMNFVCELPATFQGKDGCKNNYEKSCYLRFDLNLTVPQAQNFCLEKCANLVSIHSANEVRFIMTIYDFIGEILIGALAPAQDFIYWLDGTPANYNNLKFFYNSTCVHMTVAPGMQNVGKWFTRFCTETGKFLCKRSIKNSCT
[1]
  glycan array binding signal (z-score): 2.06
[2]
  glycan array binding signal (z-score): 1.86
[3]
  glycan array binding signal (z-score): -0.018
[4]
  glycan array binding signal (z-score): 0.187
[5]
  glycan array binding signal (z-score): 3.52
[6]
  glycan array binding signal (z-score): -0.274
[7]
  glycan array binding signal (z-score): 3.03
[8]
  glycan array binding signal (z-score): 2.18
[9]
  glycan array binding signal (z-score): -0.527
[10]
  glycan array binding signal (z-score): 4.38
[11]
  glycan array binding signal (z-score): -0.178
[12]
  glycan array binding signal (z-score): -0.68
[13]
  glycan array binding signal (z-score): -0.715
[14]
  glycan array binding signal (z-score): 0.976
[15]
  glycan array binding signal (z-score): -0.666
[16]
  glycan array binding signal (z-score): -0.657
[17]
  glycan array binding signal (z-score): 0.173
[18]
  glycan array binding signal (z-score): 3.63
[19]
  glycan array binding signal (z-score): 0.593
[20]
  glycan array binding signal (z-score): 5.43
Gal3S(b1-3)GlcNAc
  glycan array binding signal (z-score): -0.524
Gal3S(b1-4)Glc6S
  glycan array binding signal (z-score): 0.293
Gal6S(b1-4)Glc6S
  glycan array binding signal (z-score): 2
[21]
  glycan array binding signal (z-score): 1.49
GalNAc(b1-3)GlcNAc
  glycan array binding signal (z-score): -0.927
[22]
  glycan array binding signal (z-score): 1.07
